Values without a mark were called inactive.

We go through nine molecules from the supplement of paper PMC11634586.

This assay deals with NCI-H1688. Put plainly: inhibition of cell viability relative to untreated control (fraction); higher = stronger growth inhibition, active = 0.5 or more. To be noted: 30 µM; 24 h. In outline: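 Values are inhibition of cell viability expressed as a fraction, derived from viability normalised to untreated cells. NCI-H1688 small cell lung cancer cells in 96-well plates were exposed to a natural compound library (TargetMol) at 30 µM for 24 h at 37°C with 5% CO2, and Cell Counting Kit-8 absorbance at 450 nm was then read.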
Regarding `C[C@@H]1O[C@@H](O[C@@H]2[C@@H](O)[C@H](OCCc3ccc(O)c(O)c3)O[C@H](CO[C@@H]3O[C@H](CO)[C@@H](O)[C@H](O)[C@H]3O)[C@H]2OC(=O)/C=C/c2ccc(O)c(O)c2)[C@H](O)[C@H](O)[C@H]1O` [Echinacoside], the “inhibition of cell viability” value is 0.128. As to `C=C1C(=O)O[C@@H]2C[C@@]3(C)CCC[C@H](C)C3=C[C@H]12` [Helenine], the “inhibition of cell viability” value was 0.789 (active). As for `CC(=O)[C@@]1(O)CC[C@H]2[C@@H]3CCC4=CC(=O)CC[C@]4(C)[C@H]3CC[C@@]21C` [Hydroxyprogesterone], the figure is 0.102; as for `Oc1cc(O)cc(/C=C/c2ccc(O)c(O)c2)c1` [Piceatannol], 0.164; as for `C=C1CC[C@H]2O[C@]2(C)CC[C@@H]2[C@@H]1CC2(C)C` [Caryophyllene oxide], -0.0678.

Consider `CC1(C)[C@@H](O[C@H]2O[C@H](C(=O)O)[C@@H](O)[C@H](O)[C@H]2O[C@@H]2O[C@H](C(=O)O)[C@@H](O)[C@H](O)[C@H]2O)CC[C@]2(C)[C@H]3C(=O)C=C4[C@@H]5C[C@@](C)(C(=O)O)CC[C@]5(C)CC[C@@]4(C)[C@]3(C)CC[C@@H]12` [Glycyrrhizin (Glycyrrhizic Acid)], for which the “inhibition of cell viability” value was -0.0055. With `N[C@@H](Cc1c[nH]c2ccccc12)C(=O)O` [L-Tryptophan], the “inhibition of cell viability” value is -0.199. The value for `O=c1cc(-c2ccc(O)c(O)c2)oc2cc(O)cc(O)c12` [Luteolin] was 0.794 (active); that for `CCCCCCCCCCCCCCCCCCOCC(O)CO` (centres undefined) [Batyl alcohol] was -0.0252.
